The results in this text go back to ChEMBL document CHEMBL4513216, “Probing the Open Global Health Chemical Diversity Library for Multistage-Active Starting Points for Next-Generation Antimalarials” (ACS Infect Dis, 2020).

In all, about 69,000 compounds went through this assay and about 8,600 (12%) showed an effect of 50% or more. The full list was thinned out, with strong results kept by preference.

In the assay the test system is Plasmodium berghei. Briefly: Screen against P. berghei liver stage (PbLuc), transformed with Luciferase, at 10uM. It is filed as functional, HepG2. The settings on record: tested at 10 uM.
With `Cc1noc(C)c1CC(=O)NCC(C)N1CCOCC1` (stereo not drawn), the INHIBITION worked out at 46.1%.

Regarding `Cc1nccn1CCC1CCCCN1Cc1ccc(O)cc1Cl` (stereo not drawn), the INHIBITION was 1.37%.

`CCc1cnc(C)nc1NCCSc1nnc(C)n1CC`: the INHIBITION was 55.7%.

As for `CC(C)=CCN1CCC(c2nnc(CN3CCN(C)CC3)n2C)CC1`, the INHIBITION was determined as 25.4%.

As for `COc1ccc2c(c1)OCC(CNC(=O)c1cc[nH]c1C)C2` (stereo not drawn), the INHIBITION is -3.83%.

As for `CN(CC1CCOC1)S(=O)(=O)c1cccc(C(=O)N2CCCCCC2)c1` (stereo not drawn), the INHIBITION is -7.57%.

With `COc1cccc(-n2c(C)cc(C(=O)NCCCC(N)=O)c2C)c1`, the INHIBITION was -5.25%.

Regarding `Cc1cc(CN(C)C(=O)c2cccc(N3CCCS3(=O)=O)c2)no1`, the INHIBITION is 42%.

For the compound `CCc1noc(CN2CCN(C(=O)OC(C)(C)C)C(C)C2)n1` (stereo not drawn), the INHIBITION was determined as 20.4%.

With `Cc1ccc(C(=O)N2C[C@H](OCC3CCOCC3)[C@H]3OCCC[C@H]32)o1`, the INHIBITION amounted to -33.9%.

For the compound `Cn1cc(CCNC(=O)NCc2ccc3c(c2)OCCO3)cn1`, the INHIBITION came out at 24.5%.

With `O=C(CCNC(=O)c1ccccc1)Nc1ccncc1`, the INHIBITION is 1.58%.

For the compound `O=C(NCc1cccnc1)C1=NOC2(CCN(C(=O)N3CCCC3)C2)C1` (stereo not drawn), the INHIBITION worked out at -50.9%.

Take `Cc1cccc(CSc2nnc(C)n2CC(N)=O)c1`: the INHIBITION was 57.7%.

With `Cc1cnn(CC2CCCN2C(=O)Cc2ccc(C)nc2)c1` (stereo not drawn), the INHIBITION is given as 17.4%.

`Cc1[nH]nc(CCC(=O)NCC2CCCN(C3CCCC3)C2)c1C` (stereo not drawn): the INHIBITION was 41.6%.

In the case of `Cc1ccc(-c2nc(CN3CCn4c(nnc4C4CC4)C3)no2)cc1`, the INHIBITION came out at 24.7%.

Regarding `Cc1cc(C(=O)N2CCc3nc(N4CCCC4)nc(C)c3CC2)c(C)o1`, the INHIBITION is reported as 67.5%.

In the case of `c1cc2c(cc1CN1C[C@@H]3COC[C@@H](N4CCCC4)[C@@H]3C1)OCO2`, the INHIBITION is on record as 39.4%.

On to `COCc1nc(N(C)C)ncc1C(=O)OC`, for which the INHIBITION is 66.5%.

For `CNC(=O)COC1COC2(CCN(Cc3cccnc3)CC2)C1` (stereo not drawn), the INHIBITION is given as 67.3%.

Regarding `Cn1c(CN2CCCC(N3CCNC3=O)C2)cc(=O)n(C)c1=O` (stereo not drawn), the INHIBITION was found to be 31.4%.

On to `c1ccc(-c2nc(CN3CCCC(Cn4cncn4)C3)cs2)cc1` (stereo not drawn), for which the INHIBITION was -7.35%.

For `Cc1cc(C)n(CCCN(C)c2cc(N(C)C)ncn2)n1`, the INHIBITION amounted to 28.2%.

Consider `CN1C2(CCN(Cc3ccc(F)cc3)C2)c2ccccc2S1(=O)=O` (stereo not drawn), for which the INHIBITION amounted to 16.9%.

On to `CC(=O)Nc1ccc(CNC(=O)CNCc2nnc(C)o2)cc1`, for which the INHIBITION was 45.4%.

Consider `COCCC(=O)N1CCC(C(=O)c2cc(C)cnc2N)CC1`, for which the INHIBITION was determined as -26.2%.

For `COc1ccc(CNC(=O)CCc2nnc3ccccn3c2=O)cc1`, the INHIBITION is 25.3%.

As to `O=C(NCc1ccco1)[C@H]1CC[C@@H]2[C@@H](CCN2c2ncccn2)O1`, the INHIBITION stood at 7.77%.

`Cc1nc(CN2C[C@@H]3CN(C(=O)c4cccn4C)C[C@@H]3C2)cs1`: the INHIBITION worked out at 16.1%.

Regarding `CC(C)NC(=O)Nc1ccc(CNCc2cccc(C#N)c2)cc1`, the INHIBITION stood at 43.7%.

In the case of `CCOc1ncccc1CNC(=O)NC1CCOc2ccccc21` (stereo not drawn), the INHIBITION turned out to be 52.5%.

Regarding `O=c1ccc2c(n1CCN1CCCC1)CCN(c1ncccn1)CC2`, the INHIBITION turned out to be 29.5%.

Take `Cc1ccnc(CC(C)N(C)c2cc(CCN)nc(C)n2)c1` (stereo not drawn): the INHIBITION is listed as 45.2%.

On to `COc1ccc(C(CNC(=O)c2c(C)noc2C)N(C)C)cc1` (stereo not drawn), for which the INHIBITION came to 50.75%.

In the case of `c1cc2c(cc1CN1CCC(Cc3noc(C4CC4)n3)CC1)OCCO2`, the INHIBITION is on record as -5.26%.

For `CCOCC(=O)N1C[C@@H](O)[C@H](NC(C)=O)C1`, the INHIBITION came out at 4.41%.

In the case of `CC(=O)N[C@H]1CCO[C@@H](c2cccc(NC(=O)c3cccc(F)c3)c2)C1`, the INHIBITION was 6.74%.

As for `O=C(c1ccc(-c2ccc(O)nc2)s1)N1CCCCCC1`, the INHIBITION is given as -13.87%.

As for `N#Cc1cccc(CN2CCO[C@@H]3CNC[C@@H]32)c1`, the INHIBITION is 16.9%.

As for `COCC(=O)NC(CC(C)C)c1nc2cccnc2n1C` (stereo not drawn), the INHIBITION is -0.232%.

Take `O=C(Nc1ccc(OC2CCCC2)cc1)C1CCCN1c1nccs1` (stereo not drawn): the INHIBITION was 2.625%.

For `O=C(O)[C@@H]1CN(C2CCOCC2)C[C@H]1C1CC1`, the INHIBITION was found to be 25.1%.

Turning to `CN1CCN(c2cnn(CCn3cccn3)c(=O)c2)CC1`, the INHIBITION is recorded as 57.3%.

For the compound `O=C1CN(C(=O)c2cccc(C(F)(F)F)c2)CC(O)CN1CC1CC1` (stereo not drawn), the INHIBITION is on record as 25.3%.

As for `CCn1[nH]c(C)c2c(C(F)(F)F)cc(=O)nc1-2`, the INHIBITION is 31.7%.

Take `COc1ccc(OC)c([C@@H]2N[C@H](c3nccs3)Cc3ccsc32)c1`: the INHIBITION is on record as 43.4%.

Turning to `CC(C)NC(=O)N1CCc2onc(C(=O)Nc3cccnc3)c2C1`, the INHIBITION is reported as -11%.
